Here are results for 38 molecules from paper PMC13494018.

In this experiment the target is VTCN1, Q7Z7D3.

Values without a mark were called inactive. No rule for the calls is given here.

VTCN1, Q7Z7D3, sequence (Q7Z7D3 whole entry): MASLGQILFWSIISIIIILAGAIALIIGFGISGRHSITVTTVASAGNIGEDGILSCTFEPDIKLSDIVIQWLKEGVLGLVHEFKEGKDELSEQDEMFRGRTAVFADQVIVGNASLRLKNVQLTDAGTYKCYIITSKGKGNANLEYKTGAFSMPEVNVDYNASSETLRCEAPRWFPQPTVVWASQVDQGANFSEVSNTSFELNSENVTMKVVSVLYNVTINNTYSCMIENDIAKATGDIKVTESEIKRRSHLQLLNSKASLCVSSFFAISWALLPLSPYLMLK

B1: design_609_7ee6ce64-4629-41e8-bcb4-ba0da017284d_985_dldesign_0_cycle1_af2pred (protein)
chain: SEEVLELGEREAERLKEAGASNRSIGLVLFLAEEAAEGNLEAAEGIFRAARREAEREKEKNPEVGELLEEALERLRKAAE
With B1, the “binding in a display sort” value is “not found”.

B2: design_609_7ee6ce64-4629-41e8-bcb4-ba0da017284d_1790_dldesign_0_cycle1_af2pred (protein)
chain: NEADKEVEELTKKIKELTKKAKEALEKGNIEEAKKYAEEAMKAIKKAREIAPKASKELQKEASKAAAEAYEVYAEVEFKSK
As to B2, the “binding in a display sort” value is “not found”.

B3: design_609_7ee6ce64-4629-41e8-bcb4-ba0da017284d_1401_dldesign_0_cycle1_af2pred (protein)
chain: ALAALLEGLAKAAVIVARGIRRAARYAGDPRKAGFAFIVAGEQAFLVGRADPNPVAAAVLWLTGVLLIAIGLAIEAS
With B3, the “binding in a display sort” value was “not found”.

B4: design_609_7ee6ce64-4629-41e8-bcb4-ba0da017284d_842_dldesign_0_cycle1_af2pred (protein)
chain: SMREEELEADRKKVDEGAKELKKLGEEAAKKAKTWEEFVKGHKELREKAKEVVDAALPEVKPYAEKAASKVVHDARQKGAENVQKQK
On to B4, for which the “binding in a display sort” value is “not found”.

B5: design_609_7ee6ce64-4629-41e8-bcb4-ba0da017284d_1938_dldesign_0_cycle1_af2pred (protein)
chain: EEELKKLIEEHMEKLAKEAEKADPEVGKEVKEALKKAKKLNVGEAISLFLSTGARAAKEIGKKDPEKGKKVKEIVDKALDEIFSK
With B5, the “binding in a display sort” value was “not found”.

B6: design_609_7ee6ce64-4629-41e8-bcb4-ba0da017284d_1161_dldesign_0_cycle1_af2pred (protein)
chain: GSEEARKLQEEFGEALRRFTAAGRRLVETGREVGERTGDPEIEERARRVAEEGNRRRLEALDAGDVEAILAVADELERATEELL
As for B6, the “binding in a display sort” value was “not found”.

B7: design_609_7ee6ce64-4629-41e8-bcb4-ba0da017284d_1630_dldesign_0_cycle1_af2pred (protein)
chain: AAGAAAVAAASKARGEALFELAAKAKFGTEEEAKEAEAKRKALTAAAKAVKAAAGTADAAAVATAARAQAEAIL
B7: the “binding in a display sort” value is “not found”.

B8: design_609_7ee6ce64-4629-41e8-bcb4-ba0da017284d_1996_dldesign_0_cycle1_af2pred (protein)
chain: AAAATAHEAIQTSTEAAEKLKKGKTEEDKELGKEIEEKRKELSRRAAEAQKEGPEAAKKAVAELAKFAEEAKKIAEEREKKRK
On to B8, for which the “binding in a display sort” value is “not found”.

B9: design_609_7ee6ce64-4629-41e8-bcb4-ba0da017284d_1584_dldesign_0_cycle1_af2pred (protein)
chain: MNVEEAKKEAKEIRDETIAKMKAAKTPEEVAAVAHEGLQKLAEGAYKFKSNKEAEKIYEEARKEVIDAAREIAAALEAAA
Consider B9, for which the “binding in a display sort” value is “not found”.

B10: design_609_7ee6ce64-4629-41e8-bcb4-ba0da017284d_914_dldesign_0_cycle1_af2pred (protein)
chain: AEAEELVEKAEERYKKLKERAEKAIKEGNKNELLAVSEAAKHAAEQAEKLAPKTGEKGKEVAKKFKELSKKAEETAKK
With B10, the “binding in a display sort” value was “not found”.

B11: design_609_7ee6ce64-4629-41e8-bcb4-ba0da017284d_1448_dldesign_0_cycle1_af2pred (protein)
chain: AEEEARKERLEAAKKELNELRLKAADSGDAEKALEYAKQAEAVAEKAGIPEDGEKAARVIRSIAEALKKN
Take B11: the “binding in a display sort” value is “not found”.

B12: design_609_7ee6ce64-4629-41e8-bcb4-ba0da017284d_862_dldesign_0_cycle1_af2pred (protein)
chain: MEVAKLAHEALEAAAEGEAVAKNDPEKREKLRELARKAREAAKKGDVEEAKKLAKEVKKLAKALEKEKKEKEK
For B12, the “binding in a display sort” value is “not found”.

B13: design_609_7ee6ce64-4629-41e8-bcb4-ba0da017284d_1728_dldesign_0_cycle1_af2pred (protein)
chain: EAEKQALADAAKAAEKAAKAAKESPEKGAKAAKELAKAYPEVAKAANAAARYIEELGEEGVDAAEEILKHAIKTLKAKAAAL
With B13, the “binding in a display sort” value is “not found”.

B14: design_609_7ee6ce64-4629-41e8-bcb4-ba0da017284d_1771_dldesign_0_cycle1_af2pred (protein)
chain: KKEEALNYASEMRAYLIGAAAASKLPQAPQLEAEAREKAEKVGELLSPEVAKKIKELTEQAIAGTPEERKALAREIAELVKKAVEE
Take B14: the “binding in a display sort” value was “not found”.

B15: design_609_7ee6ce64-4629-41e8-bcb4-ba0da017284d_960_dldesign_0_cycle1_af2pred (protein)
chain: DEEAYKKAKERGKKLEEKAKASNAYSAAAYYEAAYESYLQAAKQVRPELAKELKKAAEEAKAKAEEKYAEVAA
With B15, the “binding in a display sort” value is “not found”.

B16: design_609_7ee6ce64-4629-41e8-bcb4-ba0da017284d_1185_dldesign_0_cycle1_af2pred (protein)
chain: KSEESKKEAEAAAKAAGEAMAKATGDKATADALAKAMLDALKAGDEAAAVAKRNEAAAIALAADPALAMDVLAEGKAAIVYAKK
As for B16, the “binding in a display sort” value was “not found”.

B17: design_609_7ee6ce64-4629-41e8-bcb4-ba0da017284d_1000_dldesign_0_cycle1_af2pred (protein)
chain: GKAIEAQKLVADAFAKYRKGKANPETYEEDKAEARELLREALELDFESAKETAKFLAELAKWQNPEAGKEFAALVEEVIAEVA
Turning to B17, the “binding in a display sort” value was “not found”.

B18: design_609_7ee6ce64-4629-41e8-bcb4-ba0da017284d_1121_dldesign_0_cycle1_af2pred (protein)
chain: SKEEAIKNIRELRRELREVAEEAMKEVSEEDAKKVRELASKASGKLAEERGLAVSKPELAEEALKNAKEIAEKAIEEVKKIAEKAKK
For B18, the “binding in a display sort” value was “not found”.

B19: design_609_7ee6ce64-4629-41e8-bcb4-ba0da017284d_1733_dldesign_0_cycle1_af2pred (protein)
chain: SEKDKAIMEATFHANGALNLADVGGDKKEIEKEAKLAKEHAEKAAKLSSKEEGAKILEYVEKKVKEVEEKLKKL
Consider B19, for which the “binding in a display sort” value is “not found”.

B20: design_609_7ee6ce64-4629-41e8-bcb4-ba0da017284d_1354_dldesign_0_cycle1_af2pred (protein)
chain: AVAAAKAAAAKDAEEVNKLKFEAVDGDAETVEAVMKEVKARREEWLAKAKADPAAKAVYEAAAEGMDKTEKALQSVLDALKKN
In the case of B20, the “binding in a display sort” value is “not found”.

B21: design_609_7ee6ce64-4629-41e8-bcb4-ba0da017284d_900_dldesign_0_cycle1_af2pred (protein)
chain: GKEMVDKYSKERKKIAEAAKLAKEGKENPETFEKKAEEALKIAEEAAKEGDEGIKFQAENLKAYIEKLRKEK
Consider B21, for which the “binding in a display sort” value is “not found”.

B22: design_609_7ee6ce64-4629-41e8-bcb4-ba0da017284d_2006_dldesign_0_cycle1_af2pred (protein)
chain: EKLLGEGYADIIVDNTKSVIAADPSKAEEYVETNKAKGLARAEKIKDTEAGKVLKEKVEKEAEKLLAEAKKAKAAAEAAA
For the molecule B22, the “binding in a display sort” value is “not found”.

B23: design_609_7ee6ce64-4629-41e8-bcb4-ba0da017284d_1016_dldesign_0_cycle1_af2pred (protein)
chain: AAADAKAKFDVAFLAAELRASARAAAKANPAAAPAVVDAAAERLRAAGAAGTPEAAAYADAAIARERAWAAAAAAA
For B23, the “binding in a display sort” value is “not found”.

B24: design_609_7ee6ce64-4629-41e8-bcb4-ba0da017284d_1172_dldesign_0_cycle1_af2pred (protein)
chain: MEEVEAFKKEAQKKLDEAVEYALSISDIEKSKKVADLMSEMGKHYSEAYKAMESGEKLEEAKKNIEKAEEYYKKAKEIAEEDEKKKKE
Consider B24, for which the “binding in a display sort” value is “not found”.

B25: design_609_7ee6ce64-4629-41e8-bcb4-ba0da017284d_1726_dldesign_0_cycle1_af2pred (protein)
chain: AAAEEIAKAKAVYDKRKAKAQEYEKKGDYKGAANEYDIAAAQLGMAAAGLSPEAAAVAKALAEEAKKLAEEAEKKLAE
As to B25, the “binding in a display sort” value is “not found”.

B26: design_609_7ee6ce64-4629-41e8-bcb4-ba0da017284d_1780_dldesign_0_cycle1_af2pred (protein)
chain: MEQAELRREMVRLVREAGRILEEKAPEYPEAKEAIELLRKAVFLAGDKEKAPEALELLKKAAEIAKEIDPEAAELIKEALELAKKWKE
Take B26: the “binding in a display sort” value was “not found”.

B27: design_609_7ee6ce64-4629-41e8-bcb4-ba0da017284d_1936_dldesign_0_cycle1_af2pred (protein)
chain: SASEKTKEYLKKNDELGKKAAELSLKDEEKGLALAEKDVYIAIKASAILYKKGDEKALEHAKKFKEVAFKMLDE
In the case of B27, the “binding in a display sort” value is “not found”.

B28: design_609_7ee6ce64-4629-41e8-bcb4-ba0da017284d_1084_dldesign_0_cycle1_af2pred (protein)
chain: SEKEKEEVLKEAKEVLEKAKKAAEELGDEEAVKRMERRLKRAEEGNLQDAEAALESGKHALENAKKKLKEKEKAA
In the case of B28, the “binding in a display sort” value is “not found”.

B29: design_609_7ee6ce64-4629-41e8-bcb4-ba0da017284d_1351_dldesign_0_cycle1_af2pred (protein)
chain: AAAAAAEAARAAAAAAAVAAAAEAKTAEVAKADPSAAPYYADAAGIVVDSAAAALAAAPGAEAAAIAARGVRTINRLAESTIEAIKRR
As for B29, the “binding in a display sort” value was “not found”.

B30: design_609_7ee6ce64-4629-41e8-bcb4-ba0da017284d_962_dldesign_0_cycle1_af2pred (protein)
chain: AEAEVKAAIEELKAESEKIVEEAKKEMEKHKEDPKKVEEIRKEALKKIRELAKEVAEKTGDWKGASAVVHEAYEKLNEAYKEAIEKAK
For the molecule B30, the “binding in a display sort” value is “not found”.

B31: design_609_7ee6ce64-4629-41e8-bcb4-ba0da017284d_1721_dldesign_0_cycle1_af2pred (protein)
chain: SKLEEDKKKAEELKKEAEKLAEEAAKTTPEEAKKLRKELREKAKKVAEEVSPEIAKKVAEIAHEAQQKIAEAMQEIKK
For B31, the “binding in a display sort” value is “not found”.

B32: design_609_7ee6ce64-4629-41e8-bcb4-ba0da017284d_1108_dldesign_0_cycle1_af2pred (protein)
chain: MQEAIDYVKKKGSELIDKLVDDLAAGEEKDDPKIAKEVLEKLEELEKEAKKLSEEAAEEAKKAIETAKRIASNA
On to B32, for which the “binding in a display sort” value was “not found”.

B33: design_609_7ee6ce64-4629-41e8-bcb4-ba0da017284d_1124_dldesign_0_cycle1_af2pred (protein)
chain: MAEAFEFTAEGLRLLAEEKSPEEAEKYNELAEKFEELAERARTGTPEDAKAAREEGNKLVKENSELVFEAKEYKTEKDYEELK
For B33, the “binding in a display sort” value is “not found”.

B34: design_609_7ee6ce64-4629-41e8-bcb4-ba0da017284d_1088_dldesign_0_cycle1_af2pred (protein)
chain: NKSKEYSDAMKELVRAAKEAAAAADALGAAKGDPALAQAIKAELEKLVFEAADGDIETAKKLAEEAKKLKEAAEKALA
With B34, the “binding in a display sort” value is “not found”.

B35: design_609_7ee6ce64-4629-41e8-bcb4-ba0da017284d_1405_dldesign_0_cycle1_af2pred (protein)
chain: DLKKKIEAEAGKSYAEGVAESAAKIIAEIDPEIAPEYAEKVKKELTALAEKLADKSLETVYKEAKAIAKKVIEEAKKKK
As to B35, the “binding in a display sort” value is “not found”.

B36: design_609_7ee6ce64-4629-41e8-bcb4-ba0da017284d_1964_dldesign_0_cycle1_af2pred (protein)
chain: SKESRLRRAKALAEEAIKLLEEGEYAWAAALLRAAAREAERAGNEEAAKLLREAAELAAKSALEGPKYKEEALRLAKEALEILEKE
Consider B36, for which the “binding in a display sort” value was “not found”.

B37: design_609_7ee6ce64-4629-41e8-bcb4-ba0da017284d_1135_dldesign_0_cycle1_af2pred (protein)
chain: SAALEHLVESLIENSTKAAEEGTPEVAKLLNAAAAAAKAGDLETALKLADQALALSPPNINVTLARSDARNALELAKK
For B37, the “binding in a display sort” value was “not found”.

B38: design_609_7ee6ce64-4629-41e8-bcb4-ba0da017284d_1105_dldesign_0_cycle1_af2pred (protein)
chain: DALKEAAEIAAKARELAAELDYLAKKSSPELGKKYAAYAERLRKAVRETRETGVEGAEKTRKELEEVEKEVKEL
B38: the “binding in a display sort” value is “not found”.
